Inconclusive results are not listed. Activity calls are given as the source filed them. Calls follow the shape of the dose curve; as a rule, active = well fitted inhibition curve with a large enough effect; inconclusive = small, poorly fitted or top-dose-only effect; inactive = flat fitted curve, though single readings scatter.
molecular target: Dual specificity tyrosine-phosphorylation-regulated kinase 1A (Homo sapiens) (UniProt Q13627); test: Confirmation Assay for Inhibitors of Dyrk1a (Kinase-Glo Assay): KU probe; details: Kinase-Glo ATP luminescence; series mostly up to 76.9 µM
Method in brief: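 Recombinant human Dyrk1A (5 nM) was incubated with 8 uM DYRKtide and 2 uM ATP in Tris-HCl pH 7.5 with MgCl2, EGTA, cysteine and Triton X-100 for 2 h at room temperature; residual ATP was measured by Kinase-Glo luminescence.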

Compound | Potency
COc1ccc(-c2nccc(NCc3ccccc3)n2)cc1 | inactive
O=[N+]([O-])c1cc(Nc2nccc(-c3ccc4c(c3)OCO4)n2)cc(C(F)(F)F)c1 | 146 nM (active)
CCN(C)c1ncnc2ccc(-c3ccc4c(c3)OCO4)cc12 | 260 nM (active)
FC(F)(F)c1cccc(Nc2nccc(-c3ccc4c(c3)OCO4)n2)c1 | 65.4 nM (active)
Brc1cc(Br)cc(CNc2nccc(-c3ccc4c(c3)OCO4)n2)c1 | 73.3 nM (active)
c1nc(NCC2CC2)c2cc(-c3ccc4c(c3)OCO4)ccc2n1 | 41.2 nM (active)
CN(C)c1ccc(-c2nccc(NCc3ccccc3)n2)cc1 | inactive
c1nc(NCC2CCCCC2)c2cc(-c3ccc4c(c3)OCO4)ccc2n1 | 116 nM (active)
CN(C)c1ccc(-c2ncccn2)cc1 | inactive
c1cnc(-c2ccc3c(c2)OCO3)nc1 | inactive
Clc1cc(CNc2ccnc(-c3ccc4c(c3)OCO4)n2)ccn1 | 23200 nM (active)
Cc1c(-c2ccnc(NCc3ccc(Cl)cc3)n2)sc(=O)n1C | 164 nM (active)
COc1ccc(-c2nccc(NCc3ccc(Cl)c(Cl)c3)n2)cc1 | inactive
c1cncc(CNc2ccnc(-c3ccc4[nH]ncc4c3)n2)c1 | 654 nM (active)
Cc1ccc(CNc2ccnc(-c3c(C)noc3C)n2)cc1 | inactive
Cc1noc(C)c1-c1nccc(NCc2ccc(Cl)c(Cl)c2)n1 | inactive
CCCN(C)c1ncnc2ccc(-c3ccc4c(c3)OCO4)cc12 | 260 nM (active)
O=C(Nc1ccnc(-c2ccc3c(c2)OCO3)n1)c1ccncn1 | inactive

Reference: PubChem BioAssay AID624093 (National Center for Advancing Translational Sciences (NCATS), 2012)
